# Screening data deposited in PubChem by Broad Institute.
# Tgondii IFNg – blocks Toxoplasma gondii growth in the presence of IFN-gamma | Toxoplasma gondii growth in IFN-gamma-treated host cells; active compounds read low | activity change, negative = inhibition, % (no concentration beside the values) | 69,000 compounds, 3.8% hits | AID 1259416; in the data active = activity change below about -70%, passing the limit was not always enough;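 note: host cells are HeLa cells infected with Toxoplasma gondii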
# * marks the source's active call; other numbers are inactive results. This excerpt belongs to a sample that is enriched for hits.
SMILES,Tgondii IFNg
CC(=O)NCC(=O)N1CCC2O[C@@H](COc3cccnc3)CCC21 (stereo not given in full),-53
CCOC(=O)N1CCN(C(=O)c2nc(-c3ccc(C)cc3)n3c2CCCCC3)CC1,29
CN(C)Cc1cccc(N=C(c2ccccc2)c2c(O)[nH]c3cc(C(=O)N(C)C)ccc23)c1,-60
O=C(c1ccc(Cl)cc1)n1nnc2ccccc21,-17
Cc1cc(NC(=O)CSc2nnc3n(Cc4ccccc4)c4ccccc4n23)no1,-2
Cc1ccsc1-c1cn(CC2(C)CCCO2)nn1 (stereo not given),0
Cc1ccc(Cl)cc1N(CC(=O)Nc1c(F)cccc1F)S(C)(=O)=O,-76*
COc1ccc(-c2coc3cc(O)ccc3c2=O)c(O)c1O,18
COCCN1CCC(C(=O)N(C)Cc2cccc(Cl)c2)C1 (stereo not given),-4
COc1cc(C(=O)N2CCc3c([nH]c4ccccc34)C2c2ccc(Cl)cc2)cc(OC)c1OC (stereo not given),1
COc1ccc(Cl)cc1S(=O)(=O)N1CCC2(CC1)Nc1cc(C)ccc1-n1cccc12,3
CC(CCc1ccco1)NC(=O)CCN1CCCCO1 (stereo not given),3
Cc1oc2cc(O)cc(O)c2c(=O)c1-c1ccccc1,261
Cc1oc(-c2cccc(Cl)c2)nc1Cn1nnc(C(=O)Nc2ccccc2)c1C,49
O=C(Nc1ccc(Cl)cc1)c1cnc(NC2CCCCC2)cc1C(F)(F)F,-110*
COc1ccc(S(=O)(=O)N(C)C[C@@H]2OCCCC[C@@H](C)Oc3ccc(NC(=O)Cc4ccccc4)cc3C(=O)N([C@H](C)CO)C[C@@H]2C)cc1,3
Cc1nn(CC(=O)N2CCCN(C)CC2)c(=O)c2nc(-c3ccccc3)sc12,13
Cc1cccc(-c2nnc(-c3nc(NC4CCS(=O)(=O)C4)c4ccccc4n3)o2)c1 (stereo not given),-96*
CSc1ncc2c(n1)-c1c(SC)sc(C(=O)Nc3ccc(Cl)cc3)c1CC2,-85*
CN(C)S(=O)(=O)c1ccc(CN)cc1,6
CC1(C)C(=O)N=C2c3ccccc3C(=O)C(=O)C21 (stereo not given),-88*
CC(C)(C)CC(C)(C)NC(=O)C(Sc1ccccc1N)c1ccccc1 (stereo not given),-88*
COc1ccc2c3c(n(C)c2c1)[C@@H](CO)N(Cc1ccccc1)CC31CN(CC2CC2)C1,171
CCc1csc(-c2ccc(N3CCN(C(=O)C4CCN(C(C)=O)CC4)CC3)nc2)n1,11
Cc1ncc(-c2ccccn2)c(C2CCC(CNC(=O)c3scnc3C)CC2)n1 (stereo not given),8
SMILES,Tgondii IFNg
CN1C[C@H](C(=O)N[C@]2(C)O[C@@]3(O)[C@@H]4CCCN4C(=O)[C@H](Cc4ccccc4)N3C2=O)C[C@@H]2c3cccc4[nH]cc(c34)C[C@H]21,4
CCN(CC)C(=O)Cn1nc(-c2cccs2)cc(N)c1=O,30
CC1Cc2ccccc2N1S(=O)(=O)c1cc2c3c(c1)CCC(=O)N3CCC2 (stereo not given),4
C#C[C@]1(O)CCC2C3CCC4=CC(=O)CCC4C3C(=C)CC21CC (stereo not given in full),0
COc1cccc(C2CCN(c3ncnc4c3CCNC4)C2)c1OC (stereo not given),-72*
COC(=O)c1ccc(NC(=O)CSc2nnc3c(n2)[nH]c2ccc(F)cc23)cc1,-70*
CCc1nnc(NC(=O)CSc2nc3cccnc3n2Cc2ccccc2)s1,-83*
O=C(c1ccncc1)N1CCc2c([nH]c3ccccc23)C1c1ccc(Cl)cc1 (stereo not given),-88*
O=C(C[C@@H]1C=C[C@@H](NC(=O)Cc2cccnc2)[C@H](CO)O1)NCc1ccc2c(c1)OCO2,2
CCCNC(=O)N1CC2(C1)[C@@H](c1ccccc1)[C@@H](CO)N2Cc1ccc(Cl)cc1,-5
O=C(CCc1nc2ccccc2[nH]1)N1CCc2c(ncnc2N2CCOCC2)C1,-1
COCCN1CCN(c2ccc3ccc(C(=O)NCc4cccs4)cn23)CC1,1
CC(C)NC(=O)Nc1ccc2c(c1)C(=O)N(C)[C@H]1CC[C@H](CC(=O)NCc3ccc(F)cc3)O[C@@H]1CO2,-25
NC(=O)c1cncc(C#CC2(NC(=O)c3cscn3)CCCCC2)c1,-39
Cc1ccc2ccc3ccc(C)nc3c2n1,-76*
COc1ccc(-n2cccn2)c(CN2CCCCC2c2ccccn2)c1 (stereo not given),-85*
O=S1(=O)[C@@H]2CCN(c3ncc(F)cn3)CC[C@H]2CN1Cc1cccnc1,4
COc1cc(C(=O)Oc2cc(C)cc(C)c2)cc(OC)c1OC,-2
CCc1nc(CN(C)Cc2ccc(C(=O)Nc3cnn(C)c3)cc2)no1,-4
Nc1ncnc2c1c(-c1cnc3[nH]ccc3c1)nn2C1CCCC1,-77*
COc1ccc(NC(=O)N2CCC3(CC2)Nc2cc(F)ccc2-n2cccc23)cc1OC,226
CN(Cc1cc(-c2cccs2)n[nH]1)C(=O)c1cnn2ccn(C)c12,-9
CCCCCCCC1CC(CSc2ncn[nH]2)OC1=O (stereo not given),-24
COCc1cn(CC[C@@H]2CC[C@H](NC(=O)Nc3c(C)noc3C)[C@H](CO)O2)nn1,-40
COC(=O)C1C(=O)CC(C)(O)C(C(=O)OC)C1c1ccc(OC)c(OC)c1 (stereo not given),0
SMILES,Tgondii IFNg
COc1cccc(CC(=O)N2CCC3(CC2)Nc2ccc(Cl)cc2-n2cccc23)c1,29
CS(=O)(=O)c1ccc(Cn2c3c(c4cc(F)cc(F)c42)CCCC3CC(=O)O)cc1 (stereo not given),-5
C#C[C@]1(O)CC[C@H]2[C@@H]3CCc4cc(OC)ccc4[C@H]3CC[C@@]21C,-6
Cc1nc(-c2ccccc2)sc1-c1nc(-c2ccc(C(C)(C)C)cc2)no1,-77*
CS(=O)(=O)NCCc1csc(-c2cccc(F)c2)n1,66
CCOc1ncccc1-c1cncnc1,-3
O=C(Cc1ccc(F)cc1)N1CCC2(CC1)Nc1ccc(Cl)cc1-n1cccc12,-59
COc1ccc(-c2ccc(C(=O)N(Cc3nccn3C)C3CC3)o2)cc1,12
Cn1cnc2c(NCc3ccccc3)nc(C3CCN(S(C)(=O)=O)CC3)cc21,-8
Cc1cc(Br)c2c(c1)c(N=NC(N)=S)c(O)n2C,-31
O=C(O)c1cccnc1CN(CCO)C12CC3CC(CC(C3)C1)C2,1
Cc1ccc(NC(=O)OC2CCCCC2)cc1NC(=O)OC1CCCC1,-105*
CC(C)(C)c1cc(-c2cc(C(F)(F)F)[nH]n2)c2c(c1)C(C)(C)CC2,-87*
CS(=O)(=O)N1CCc2sc(C(=O)NCc3ccccc3)cc21,-4
Cc1nn(C)c2nc(NNC(=O)Nc3cc(Cl)nc(Cl)c3)cc(C(C)C)c12,-57
O=C(c1cc2cccnc2n(Cc2ccc(F)cc2)c1=O)N1CCN(c2ccccc2Cl)CC1,-84*
COC(=O)c1c(NCCc2cccs2)c2ccc(F)cc2[nH]c1=O,-36
Cc1noc(-c2ccccc2)c1CNc1nc(-c2ccccc2)nc2ccccc12,28
COc1ccc2nc(N3CCCC3C(=O)NCCCc3ccccc3)nc(C)c2c1 (stereo not given),12
CCCCN(C)C(=O)Cn1nc(C)c2sc(-c3ccccc3)nc2c1=O,-34
COCC(=O)N1[C@H](C#N)[C@@H](c2ccc(C#CCC3CCCC3)cc2)[C@H]1CO,-21
O=C(CSc1nc2ccccc2o1)c1ccc2c(c1)OCCO2,52
O=C(Nc1ncc(Cc2cccc3ccccc23)s1)c1ccc(Cl)cc1,-101*
Cc1cnn(Cc2nc(-c3ccc(NC(=O)c4ccc(Cl)s4)cc3)oc2C)c1,63
O=C(O)C(Cc1ccc(F)cc1)c1ccccc1 (stereo not given),-10
O=C1CCCc2cnnn2COC[C@@H](c2ccccc2)N1,-18
